Sampled rows, rich in hits. Any-hit rate of the full collection: about 3.5%.
MITF primary = blocks human microphthalmia-associated transcription factor; inhibition, % at 2.6 µM; hit rate 0.91% among 650,000; AlphaScreen MITF homodimerization, bead proximity signal; AID 1259374; in the data active means inhibition above about 50%
TEAD-YAP inh = TEAD-YAP interaction inhibition. hit rate 1.4% among 640,000. AID 1259422. inhibition, % at 9.12 µM. HEK-TIYL cells, TEAD-Gal4/YAP UAS-luciferase luminescence; in the data active means inhibition above about 32%
FBW7 activator = human FBW7 E3 ligase activation, primary screen. Q969H0. AlphaScreen FBW7–phospho-cyclin E peptide binding, activator screen. normalized activity (activation), % at 26.1 µM. hit rate 0.13% among 650,000. AID 1259310; in the data active means normalized activity above about 1.9%;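 further: purified mutant Fbw7 with reduced substrate affinity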
GPR151 ag = activates the human receptor GPR151; Q8TDV0; PathHunter beta-arrestin GPR151 cells, luminescence; activation, % at 11.2 µM; hit rate 1% among 650,000; in the data active means activation above about 4.9%
Target sequence (Q8TDV0 whole entry, looked up): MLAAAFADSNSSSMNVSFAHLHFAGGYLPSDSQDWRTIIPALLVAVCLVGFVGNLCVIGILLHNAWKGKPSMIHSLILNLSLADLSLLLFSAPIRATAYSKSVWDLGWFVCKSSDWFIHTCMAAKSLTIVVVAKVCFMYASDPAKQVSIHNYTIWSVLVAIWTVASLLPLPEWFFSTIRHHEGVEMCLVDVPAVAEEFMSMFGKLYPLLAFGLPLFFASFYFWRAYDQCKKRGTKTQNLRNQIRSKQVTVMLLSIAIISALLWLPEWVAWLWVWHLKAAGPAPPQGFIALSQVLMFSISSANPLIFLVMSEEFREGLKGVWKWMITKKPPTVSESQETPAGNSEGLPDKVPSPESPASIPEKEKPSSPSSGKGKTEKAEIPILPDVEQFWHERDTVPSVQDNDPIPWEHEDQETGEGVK
A number is an active result; – = inactive; · = no result given.

SMILES	MITF primary	TEAD-YAP inh	FBW7 activator	GPR151 ag
COc1cc(Nc2nc(Nc3cnccn3)nc3nc[nH]c23)cc(OC)c1OC	–	34	4.5	–
COc1cccc2oc(-c3ccccc3)cc(=O)c12	–	60	–	–
O=C(CSc1nc2ccccc2c(=O)n1CC1CCCO1)Nc1ccccc1C(F)(F)F (configuration not stated)	–	–	–	–
Cc1cc(/C=C2\SC(=O)N(C)C2=O)c(C)n1-c1ccc(O)cc1	–	78.6	–	–
Cc1cc(O)c(C(c2ccc(Cl)c(Cl)c2)c2c(O)cc(C)n(C)c2=O)c(=O)n1C	–	–	–	–
N#CC1=C(N)Oc2ccc3ccccc3c2C1c1ccccc1F (configuration not stated)	–	52.2	–	–
CCOC(=O)c1c(NC(=O)/C=C/C(N)=O)sc(C)c1C	–	45	–	–
CCc1ccccc1NC(=O)c1cnn2cccnc12	–	–	–	–
CCOC(=O)c1c[nH]c2ccc(OC)cc2c1=O	–	–	–	–
CC(C)C(=O)NC(c1ccc(Cl)cc1)c1ccc2cccnc2c1O (configuration not stated)	–	85.2	–	–
COc1ccc(C2=Nn3c(nnc3-c3cccc(F)c3)SC2)cc1	–	64	–	–
CSc1ccc(CNC(=O)CCCn2nnnc2CN2CCC(C)CC2)cc1	–	–	–	–
O=C(NCc1noc2ccccc12)N1CCN(C2CCCCC2)CC1	–	–	–	–
CC(C(=O)Nc1ccccc1Br)N(c1ccc(Cl)cc1)S(C)(=O)=O (configuration not stated)	–	–	–	–
CCCCn1c2ccc(Br)cc2c2nc3ccccc3nc21	–	–	–	–
O=C(N/N=C/c1ccccc1)c1ccccc1[N+](=O)[O-]	–	–	–	–
Cc1ccc(Nc2c(-c3ccccc3)c(=O)c2=O)cc1F	–	35.3	–	–
Cc1ccc(OCC(=O)Nc2nccs2)c(Br)c1	–	97.7	–	–
COc1ccccc1NC(=O)CCCc1nc(-c2ccc(C)cc2)no1	–	–	–	–
CCN(CC)CCCn1c(-c2ccc(Cl)cc2)cn2c3ccccc3nc12	–	–	–	–
COC(=O)Cn1c(SCc2cc(C)ccc2C)nc2ccsc2c1=O	–	63	–	–
NC(=O)c1cccn1Cc1cccc(Cl)c1	–	–	–	–
O=C(Nc1ccc(-c2ccccc2)cc1)c1ccc(C(=O)Nc2ccc(-c3ccccc3)cc2)cc1	–	–	–	–
CC(C)Oc1ccc(CNC(=O)CCC(=O)N2CCOc3ccccc32)cc1	–	–	–	–
COc1ccccc1-c1cc(C(=O)Nc2cc(OC)c(OC)c(OC)c2)no1	–	45.9	–	–
SMILES	MITF primary	TEAD-YAP inh	FBW7 activator	GPR151 ag
COC(=O)CSc1cc([N+](=O)[O-])cc(S(=O)(=O)c2ccc(Cl)cc2)c1C	–	–	–	–
Fc1ccc(Nc2nc3nonc3nc2Nc2ccc(F)cc2)cc1	–	61.3	–	–
Cc1nn(C)c(C)c1-c1nc(NC2CC2)c2ncn(-c3ccsc3)c2n1	–	40	–	–
CC(C)C(=O)NCc1ccc2[nH]c3c(c2c1)CCCC3	–	–	–	–
Cc1ncn(-c2ccc(Nc3nccc(-c4ccc(N5CCCC(CO)C5)c(C#N)c4)n3)cc2)n1 (configuration not stated)	–	46	–	–
COc1ccc(C2Oc3c(cc(Br)cc3OC)C=C2[N+](=O)[O-])cc1OC (configuration not stated)	–	70	–	–
Oc1c(C(O)(C(F)(F)F)C(F)(F)F)ccc2cccnc12	–	48.8	–	–
C=CC1=C(C)C2=CC3=NC(=C(CC(=O)[O-])C4=NC(=C(C)C4=C([O-])[O-])C=c4[n-]c(c(C)c4CC)=CC1=N2)C(CCC(=O)[O-])C3C.C=CC1=C(C)C2=CC3=NC(=C(CC(=O)[O-])C4=NC(=C(C)C4=C([O-])[O-])C=c4[n-]c(c(C)c4CC)=CC1=N2)C(CCC(=O)[O-])C3C.[Cu+2].[Na+].[Na+].[Na+] (configuration not stated)	60	–	–	–
Clc1ccc(CSc2nnnn2-c2ccccc2)cc1	–	–	–	–
COC(=O)c1ccc(CSCC(=O)c2cc(C)n(CC3CCCO3)c2C)cc1 (configuration not stated)	–	37	–	–
O=C(O)CCC/C=C\C/C=C\C/C=C\C/C=C\CCCCC(=O)O	–	·	·	–
CC(=O)N/C(=N\c1nc(C)cc(C)n1)Nc1ccc2ccccc2c1	–	52	–	–
c1ccc(-n2cnc3c(NC4CC4)nc(Nc4ccc(-n5ccnc5)cc4)nc32)cc1	–	41	–	–
CCN(CC)CCn1c(=S)[nH]c2cc(C(=O)N3CCC(O)(c4cccc(C(F)(F)F)c4)CC3)ccc2c1=O	–	–	–	–
CCn1c(=N)n(CC(=O)c2ccc(C)cc2)c2ccccc21	–	–	–	–
Fc1cc(-c2nc(Nc3ccc(-n4cnc(N5CCOCC5)n4)cc3)ncc2F)cc(N2CCOCC2)c1	–	–	–	–
CCN(CC)CC(=O)NC(C)c1ccccc1 (configuration not stated)	–	–	–	–
O=C(Nc1ccc(-c2nc3cc(Cl)ccc3o2)cc1)c1cccc(Cl)c1Cl	–	–	–	–
O=C(Cc1ccc2ccccc2n1)C(F)(F)F	–	–	–	–
Cc1ccc2nc(/C(C#N)=C/c3ccccc3OC(=O)c3ccccc3)[nH]c2c1	–	51.7	–	–
COc1ccccc1CNC(=O)CCc1c(C)nc2c(c(C)nn2C(C)(C)C)c1C	–	–	–	–
O=C(Nc1cnc2ccccc2c1)c1cccc(F)c1	–	35.5	–	–
COc1cccc(-c2csc3ncc(C(=O)NOC(C)(C)C)c(=O)n23)c1	–	–	–	–
c1ccc(-c2cc(N3CCC4(CC3)OCCO4)nc(-c3ccccn3)n2)cc1	–	42.8	–	–
Cc1cc(OCCNCCO)ccc1C(C)C	–	–	–	–
SMILES	MITF primary	TEAD-YAP inh	FBW7 activator	GPR151 ag
Cc1ccc(C(NC(=O)c2ccccc2)c2ccc3cccnc3c2O)cc1 (configuration not stated)	–	–	–	–
CCC(=O)NNC(=O)CSc1nc(C(C)C)nc2sc3c(c12)CCC(C)C3 (configuration not stated)	–	–	–	–
CCCNc1nc(NCCN2CCOCC2)nc2c1ncn2-c1ccsc1	–	34	–	–
CCOc1ccc(C2Oc3c(cc(Br)cc3OC)C=C2[N+](=O)[O-])cc1OC (configuration not stated)	–	62	–	–
O=CNc1cccc2c1sc1nc[nH]c(=O)c12	–	53	–	–
Cc1ncc(CO)c(/C=N/NC(=O)c2ccc(Cl)c(Cl)c2)c1O	–	–	–	–
CC(=O)NC(c1ccc(C(C)C)cc1)c1ccc2cccnc2c1O (configuration not stated)	–	83	–	–
O=C(Cc1ccc(F)cc1)Nc1c2c(nn1-c1ccccc1)CS(=O)C2 (configuration not stated)	–	–	–	–
CCOc1ccc(N(CC)C(=O)Cc2nc(-c3ccc(OC)cc3)no2)cc1	–	–	–	–
Cc1cc(C=C2C(=O)N(C)C(=S)N(C)C2=O)c(C)n1-c1ccc(Cl)c(C(=O)O)c1	68	–	–	–
